# Measurements published in PubChem BioAssay (NCATS).
# Unmarked numbers belong to inactive results. The source made the active and inactive calls. The rule behind the calls is not given here.
# Test system: HIV-1 nucleocapsid protein NCp7 (binding to TG oligonucleotide)
# Assay: HIV Nucleocapsid (AID 346);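 note: potency is for inhibitors that block NC binding and lower polarization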
# Conditions: HIV-1 NC / fluorescein-TGTGTGTG probe, fluorescence polarization
# In short: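 10 nM TG4xF probe with 100 nM nucleocapsid protein in high-salt Hepes pH 7.5 (250mM NaCl) containing 1uM ZnCl2 and reducing agents. Compound inhibition of binding was read as fluorescein polarization after 1 hr at room temperature.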
# Potency is the fitted concentration of half-maximal effect.
row,Compound,Potency
1,N#Cc1ccc(CN2CCCC3(CCNCC3)C2)cc1,> 20 µM
2,N#Cc1cccc(NC(=O)N2CC3(CCN(C(=O)c4cnccn4)CC3)C2)c1,> 20 µM
3,CCNc1ncc2nc(-c3cccs3)c(=O)n(Cc3cccc(OC)c3)c2n1,> 4 µM
4,COc1ccccc1-c1ccc2ncnc(N3CCOCC3)c2c1,> 20 µM
5,c1cncc(CNc2ncnc3ccc(-c4cccnc4)cc23)c1,> 20 µM
6,COc1cccc(Cn2c(=O)c(CCc3ccccc3)nc3cnc(OC)nc32)c1,> 20 µM
7,O=C(c1csnn1)N1CCC[C@@]2(CCN(Cc3ccccc3)C2)C1,> 20 µM
8,Cc1noc(C)c1-c1nccc(NCc2cccnc2)n1,> 20 µM
9,c1csc(CNc2ncnc3ccc(-c4ccoc4)cc23)c1,> 20 µM
10,c1csc(CNc2nc(-c3ccc4c(c3)OCO4)nc3ccccc23)c1,> 20 µM
11,CN(Cc1ccco1)c1ncncc1-c1ccccc1Cl,> 20 µM
12,O=c1c(CCc2ccccc2)nc2cncnc2n1C1CC1,> 20 µM
13,COc1cccc(Cn2c(=O)c(-c3ccc(Cl)cc3)nc3cnc(N(C)C)nc32)c1,> 20 µM
14,N#Cc1cccc(NC(=O)N2CCC3(CC2)CCN(C(=O)c2cnccn2)CC3)c1,> 20 µM
15,CN(C)Cc1ccccc1-c1cc(NCc2ccccc2)ncn1,> 20 µM
16,Cc1nc2cnc(Oc3ccccc3)nc2n(CCC#N)c1=O,> 20 µM
17,COCCn1c(=O)c(-c2cccc(C#N)c2)nc2cnc(N(C)C)nc21,> 4 µM
18,CC(=O)N1CCC[C@@]2(CCN(Cc3nccs3)C2)C1,> 20 µM
19,CS(=O)(=O)N1CCC2(CCCN(C(=O)Nc3cccc(F)c3)C2)CC1,> 20 µM
20,COCCn1c(=O)c(-c2cccc(C#N)c2)nc2cnc(N3CCNCC3)nc21,> 20 µM

row,Compound,Potency
1,COc1ccccc1CN1CC2(CCN(C(=O)c3ccncc3)CC2)C1,> 20 µM
2,COCCn1c(=O)cnc2cnc(OC)nc21,> 20 µM
3,O=c1c(CCc2ccccc2)nc2cnc(N3CCNCC3)nc2n1Cc1ccc(F)cc1,> 20 µM
4,N#Cc1cccc(-c2nc(NCc3cccnc3)c3ccccc3n2)c1,> 20 µM
5,CN(C)c1ccc(-c2ccc3ncnc(N(C)C)c3c2)cc1,> 20 µM
6,c1ccc(Nc2ncncc2-c2ccoc2)cc1,> 20 µM
7,CS(=O)(=O)Nc1cccc(-c2cc(NCc3ccccc3)ncn2)c1,> 20 µM
8,COc1ccc(-c2nc3cnc(Oc4ccccc4)nc3n(CCC#N)c2=O)cc1,16.7 µM
9,CCNc1ncc2nc(-c3cccs3)c(=O)n(C)c2n1,> 20 µM
10,CN1CCN(c2ncc3nc(-c4ccc(F)cc4)c(=O)n(C4CC4)c3n2)CC1,> 20 µM
11,O=C(c1ccncc1)N1CCC2(CCCN(Cc3nccs3)C2)CC1,> 20 µM
12,Cc1cccc(CNc2nc(-c3ccoc3)nc3ccccc23)c1,> 20 µM
13,CC(=O)NCCNc1ncnc2ccc(-c3ccccc3Cl)cc12,> 20 µM
14,Clc1ccccc1-c1cncnc1NCCN1CCOCC1,> 20 µM
15,COc1ccc(CNc2ncncc2-c2ccccc2CN(C)C)c(OC)c1,> 20 µM
16,COc1ccc(C(=O)N2CCC3(CC2)CN(c2ccccc2)C3)cc1,> 20 µM
17,CN(Cc1ccco1)c1nc(-c2ccccc2C(F)(F)F)nc2ccccc12,> 20 µM
18,COCCNc1ccnc(-c2ccccc2C(F)(F)F)n1,> 20 µM
19,CN(C)c1ncc2nc(-c3cccs3)c(=O)n(C3CC3)c2n1,0.297 µM (active)
20,COCCn1c(=O)c(-c2cc(F)cc(F)c2)nc2cnc(Oc3ccccc3)nc21,> 20 µM
